Results published in PubChem BioAssay (NCATS).
Unmarked numbers belong to inactive results. No rule for the calls is given here.

test system: HIV-1 nucleocapsid protein NCp7 (binding to TG oligonucleotide); assay: HIV Nucleocapsid (AID 346); conditions: HIV-1 NC / fluorescein-TGTGTGTG probe, fluorescence polarization;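 also: potency is for inhibitors that block NC binding and lower polarization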
Summary of the method: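 Inhibition of nucleocapsid binding to single-stranded 5'-TGTGTGTG probe (10 nM) was measured by fluorescence polarization after 1 hr at room temperature with 100 nM protein under high-salt, zinc-containing, reducing conditions.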
Potency is read from the fitted curve at half-maximal effect.

Row | SMILES | Potency
1 | COc1ccccc1CN1CCC2(CC1)CCN(S(=O)(=O)c1ccccc1)CC2 | > 20 µM
2 | O=c1c(-c2cccs2)nc2cnc(N3CCOCC3)nc2n1Cc1ccc(F)cc1 | > 20 µM
3 | CS(=O)(=O)Nc1cccc(-c2nc(Nc3ccncc3)c3ccccc3n2)c1 | > 20 µM
4 | O=C(c1csnn1)N1CCC2(CCCN(c3ncccn3)C2)CC1 | > 20 µM
5 | COc1ccccc1CNc1ncnc2ccc(-c3ccc(N(C)C)cc3)cc12 | > 20 µM
6 | COc1cccc(-c2cc(NCc3ccccc3)ncn2)c1 | > 20 µM
7 | COc1ccccc1-c1cc(NCc2cccs2)ncn1 | > 20 µM
8 | CNc1ncncc1-c1ccccc1CN(C)C | > 20 µM
9 | CC(=O)NCCNc1ncncc1-c1ccccc1C | > 20 µM
10 | COc1ncc2nc(-c3cccs3)c(=O)n(Cc3ccc(F)cc3)c2n1 | > 20 µM
11 | CCNc1ncc2nc(-c3cc(F)cc(F)c3)c(=O)n(Cc3cccs3)c2n1 | > 20 µM
12 | CS(=O)(=O)N1CCC2(CC1)CN(Cc1ccccc1)C2 | > 20 µM
13 | O=C(c1cc(C(F)(F)F)cc(C(F)(F)F)c1)N1CCC2(CCCN(Cc3nccs3)C2)CC1 | > 20 µM
14 | COc1ccc(-c2nc3cnc(Nc4cccc(OC)c4)nc3n(CCC#N)c2=O)cc1 | > 20 µM
15 | c1cncc(-c2cncnc2NC2CCNCC2)c1 | > 20 µM
16 | CC(=O)N1CCC[C@@]2(CCN(c3ncccn3)C2)C1 | > 20 µM
